HSP90 refold inh – HSP90 inhibitors, primary screen, cell lysate, luminescence | 290,000 tested, 0.91% active | Heat shock protein HSP 90 (rabbit reticulocyte lysate; luciferase refolding) | Rabbit reticulocyte lysate, luciferase refolding luminescence, 3 h | inhibition, % at 5.6 µM;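 active = inhibition above the screen-wide mean plus 3 SD, computed separately per campaign, cut at about 16% in these data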;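 also: 0% = DMSO wells and 100% = 60 µM geldanamycin wells; inhibitors lower the luminescence because luciferase stays unfolded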
HSF-1 act – HSF-1 activators, primary screen, NIH3T3-HGL cells, MG132 stress, luminescence, single point | NIH3T3-HGL HSF-1 luciferase reporter, 8 h; 100% = twice DMSO control signal | activation, % at 9 µM | 300,000 tested, 1.7% active | AID 504408, 2011;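 active = mean replicate activation of at least 50% with a set share of replicates each reaching 50%; inconclusive = only one of those two conditions met; inactive = mean below 50% and too few replicates reaching it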;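 also: 0% = median of the neutral control wells and 100% = twice that signal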
dFosB act – activators of delta FosB homodimer, primary screen, biochemical, fluorescence polarization, TAMRA-CDK5 oligo, single point; Protein FosB (Mus musculus), P13346; purified delta FosB; percent of positive-control signal above neutral wells; activation, % at 25 µM; 340,000 tested, 0.99% active; AID 493131, 2011;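 active = mean activation above about 17%, with every replicate also reaching it, limit read from the data, passing the limit was not always enough; inconclusive = only one of the two conditions met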
Target sequence (P13346 whole entry, looked up): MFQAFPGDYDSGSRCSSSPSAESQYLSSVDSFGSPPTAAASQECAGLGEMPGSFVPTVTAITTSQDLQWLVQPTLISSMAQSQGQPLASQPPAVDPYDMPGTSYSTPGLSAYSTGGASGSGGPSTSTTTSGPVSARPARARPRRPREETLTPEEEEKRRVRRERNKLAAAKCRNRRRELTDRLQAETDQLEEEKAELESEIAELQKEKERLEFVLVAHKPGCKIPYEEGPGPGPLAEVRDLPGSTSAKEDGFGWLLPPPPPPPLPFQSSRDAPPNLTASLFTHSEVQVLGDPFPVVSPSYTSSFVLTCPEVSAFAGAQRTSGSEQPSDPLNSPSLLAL
Platelet DG rel – inhibitors of platelet dense granule secretion, primary screen, cell-based, MLPCN, human platelets; human platelet-rich plasma, SFLLRN dense granule ATP release, luminescence; 300,000 tested, 0.22% active; inhibition, %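 (compounds screened at 7.5 µM in platelet-rich plasma)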; AID 1663, 2009;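 active = mean replicate score, as percent of positive control, at or above 50; inconclusive = mean below 50 but at least one replicate at or above 50; inactive = mean and every replicate below 50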
MPTP block – mitochondrial permeability transition pore inhibitors, primary screen, biochemical, isolated mouse mitochondria, absorbance; 360,000 tested, 1.4% active; inhibition, % at 10 µM; AID 602449, 2012; Ca2+ swelling absorbance, 30 min;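 active = inhibition of 50% or more, scaled per plate between neutral and stimulator controls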;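 also: 0% = DMSO wells given calcium and 100% = 1 mM EGTA wells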
HSF1 inh – HSF1 inhibitors in luciferase reporter cells, primary screen, cell-based, NIH3T3, luminescence. NIH3T3-HGL HSE-luciferase, MG132-induced, luminescence 8 h; stronger effect = lower value. activity change, negative = inhibition, % at 7.5 µM (by protocol). 300,000 tested, 0.77% active. AID 2098, 2009;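 active = more than half of replicate wells show activity change below -50%, luminescence cut by over half; inconclusive = some wells, but at most half, below -50%; inactive = no replicate well below -50%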;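 also: luciferase reports HSF-1 transcriptional activity via heat shock element; 0% = median of DMSO wells and -100% = zero luminescence signal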
Rh123 counter – fluorescence retest of MPTP screen hits in isolated mitochondria, single concentration. shares compounds with MPTP block. membrane potential, Rhodamine 123 fluorescence. inhibition, % at 10 µM. 5,000 tested, 78% active; in the data active = inhibition above about 22%;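 also: 0% = DMSO vehicle and 100% = positive control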
MPTP swell DR – mitochondrial permeability transition pore inhibitors, dose response, biochemical, absorbance, uHTS hits. shares compounds with MPTP block. 780 tested, 58% active. IC50, µM. AID 651561, 2012. isolated mitochondria swelling; in the data active = IC50 below about 20 µM
MPTP counter DR – fluorescent counter-screen in isolated mitochondria, dose response, counter-screen for MPTP inhibitor project, biochemical, fluorescence, uHTS hits; shares compounds with MPTP block; IC50, µM; 780 tested, 49% active; isolated mitochondria counterscreen, fluorescence read-out; in the data active = IC50 below about 80 µM
Starred values were filed as active, the others as inactive. Only some compounds are listed: those with a hit (about 4.9% of all), similar ones and a draw of the others.

For CCCSc1nsc(NC(=O)Nc2ccc(F)cc2F)n1 the results were HSP90 refold inh 1, HSF-1 act 68*, dFosB act 9, Platelet DG rel 0, MPTP block 97*, HSF1 inh 53 and Rh123 counter 85*.
`CC(C)C[C@@]12C(=O)N(c3cccc(F)c3)C(=O)N1[C@H](c1ccc(Cl)cc1)[C@@H]1C(=O)N(C3CCCCC3)C(=O)[C@@H]12` gave HSF-1 act -36, dFosB act -7, Platelet DG rel -5, MPTP block 2 and HSF1 inh -16.
For NC(=O)COC(=O)c1ccccc1Nc1ccc(SC(F)F)cc1 the results were HSP90 refold inh -6, HSF-1 act 9, dFosB act -18, Platelet DG rel -29, MPTP block 0 and HSF1 inh 4.
Screening Cc1cccc(C)c1-n1cccc1/C=C1/C(=N)N2C(=NC1=O)SN=C2S(C)(=O)=O returned HSP90 refold inh 2, HSF-1 act 8, dFosB act -5, Platelet DG rel -1, MPTP block 67*, HSF1 inh 4 and Rh123 counter 75*.
Screening COc1ccc(NC(=O)CN(C)C(=O)CCc2c[nH]c3ccccc23)cc1 returned HSP90 refold inh 1, HSF-1 act -5, dFosB act -8, Platelet DG rel -13, MPTP block -1 and HSF1 inh 4.
Cc1ccc(NC(=O)COc2ccccc2CNC(C)(C)CC(C)(C)C)cc1 was read as HSP90 refold inh 3, HSF-1 act 12, dFosB act -26, Platelet DG rel 18, MPTP block 50*, HSF1 inh 12 and Rh123 counter 34*.
`NS(=O)(=O)c1cccc(NC(=O)Nc2ccc(Cl)cc2)c1` gave HSP90 refold inh 0, HSF-1 act 30, dFosB act -1, Platelet DG rel 2, MPTP block 89*, HSF1 inh 10 and Rh123 counter 86*.
Screening Cc1nnsc1S(=O)c1ccc(Cl)cc1 (stereo unspecified) returned HSP90 refold inh -4, HSF-1 act 5, dFosB act -5, Platelet DG rel -2, MPTP block 0 and HSF1 inh 3.
Screening O=S(=O)(c1cccc(F)c1)N1CCN(c2nc(-c3cccnc3)nc3ccccc23)CC1 returned dFosB act -3 and MPTP block -2.
`CC(C)(C)c1ccc(C(=O)c2c[nH]c(C(=O)NCC3CCCO3)c2)cc1` (stereo unspecified) gave HSP90 refold inh 2, HSF-1 act 16, dFosB act -14, Platelet DG rel -1, MPTP block 70*, HSF1 inh 11, Rh123 counter 12, MPTP swell DR inactive and MPTP counter DR 27*.
O=C(N/N=C/c1ccco1)C(O)C(O)C(=O)N/N=C/c1ccco1 (stereo unspecified) was read as HSP90 refold inh 1, HSF-1 act 7, dFosB act 2, Platelet DG rel 6, MPTP block -1 and HSF1 inh -1.
CC1CCCN(c2nc3ccccc3nc2C(C#N)S(=O)(=O)c2ccccc2)C1 (stereo unspecified) was read as HSP90 refold inh 2, HSF-1 act 4, dFosB act -8, Platelet DG rel -1, MPTP block 82*, HSF1 inh 4 and Rh123 counter 83*.
For COC(=O)c1ccc2nc(-c3ccc(C#N)cc3)c(Cc3cccc(F)c3)n2c1 the results were MPTP block 1.
For COc1ccc(CCNC(=O)C2CCN(Cc3nc(-c4cccc(Cl)c4)oc3C)CC2)cc1OC the results were HSP90 refold inh -5, HSF-1 act 6, dFosB act -7, Platelet DG rel 8, MPTP block 52*, HSF1 inh -2, Rh123 counter 14, MPTP swell DR 18* and MPTP counter DR 37*.
`O=C(Oc1ccc2ccc(OC(=O)N3CCCCCC3)cc2c1)N1CCCCCC1` gave HSP90 refold inh 2, HSF-1 act 14, dFosB act -11, Platelet DG rel -3, MPTP block 69*, HSF1 inh -9 and Rh123 counter 81*.
Screening O=C(Cn1ccnc1[N+](=O)[O-])NCCO returned MPTP block 2.
Screening CCCCCCc1cc2cc(S(=O)(=O)c3ccc(C)cc3)c(=O)oc2cc1O returned HSP90 refold inh 0, HSF-1 act 12, dFosB act 4, Platelet DG rel -8, MPTP block 99*, HSF1 inh -4 and Rh123 counter 78*.
Fc1ccc(NC(=S)Nc2ccc(Cl)cc2)cc1 was read as HSP90 refold inh -5, HSF-1 act 2, dFosB act 1, Platelet DG rel 5, MPTP block 80*, HSF1 inh 16 and Rh123 counter 107*.
Screening Cc1ccc(S(=O)(=O)C[C@@H]2OC[C@H](C)N2S(=O)(=O)c2ccc(C)cc2)cc1 returned MPTP block 0.
Cc1ccc(-c2nnc(Nc3ccc4c(c3)OCO4)c3ccccc23)cc1S(N)(=O)=O was read as HSP90 refold inh 1, HSF-1 act -15, dFosB act -7, Platelet DG rel -22, MPTP block 56*, HSF1 inh -3, Rh123 counter -7, MPTP swell DR >100 and MPTP counter DR >80.
Screening Cc1ccc2c(c1)[nH]c1c(N3CCN(Cc4ccccc4)CC3)ncnc12 returned HSP90 refold inh -4, HSF-1 act -9, dFosB act 1, Platelet DG rel 2, MPTP block 68*, HSF1 inh -12 and Rh123 counter 80*.
Screening Nc1nc(SCC(=O)NCC2CCCO2)[nH]c(=O)c1NC(=O)c1ccc(F)c(F)c1 (stereo unspecified) returned HSP90 refold inh 3, HSF-1 act -13, dFosB act 0, Platelet DG rel 18, MPTP block 1 and HSF1 inh 0.
Screening O=C(Nc1ccc(Cl)c(Cl)c1)c1cccc(S(=O)(=O)NCc2cccnc2)c1 returned HSP90 refold inh -2, HSF-1 act -3, dFosB act -7, Platelet DG rel -15, MPTP block 104*, HSF1 inh -1 and Rh123 counter 84*.
`CCOc1cc(/C=C2\SC(=S)N(C(C(=O)O)c3ccccc3)C2=O)ccc1O` (stereo unspecified) gave HSP90 refold inh 1, HSF-1 act -25, dFosB act 9, Platelet DG rel 4, MPTP block 10 and HSF1 inh -7.
